Each structure is given as a SMILES string. Results filed as inconclusive are left out. The source made the active and inactive calls. Unless noted, calls come from the whole dose curve; as a rule, active = well fitted curve in the direction sought with a large enough effect; inconclusive = small, poorly fitted or top-dose-only effect, or another doubt; inactive = no such curve, though single readings can be large; an effect the other way counts as inactive or inconclusive.

The target of test [1] is Lysosomal acid glucosylceramidase (Homo sapiens) (UniProt P04062). Kind of test: Glucocerebrosidase-p2 (AID 348; in the data active = potency below about 10 µM; note: potency is the fitted concentration of half-maximal effect). As to conditions: purified GBA, blue fluorogenic substrate, 40 min. In outline: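 Normal human glucocerebrosidase (0.2 nM) with blue fluorogenic substrate (80 uM final) in citrate/phosphate pH 5.9 with 10mM sodium taurocholate, 0.01% tween-20; 40 min RT, NaOH/glycine stop; fluorescence Ex 365/Em 440; AC50 from a titration from 0.6 nM upwards.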
Sequence of Lysosomal acid glucosylceramidase (Homo sapiens) (P04062 whole entry, looked up): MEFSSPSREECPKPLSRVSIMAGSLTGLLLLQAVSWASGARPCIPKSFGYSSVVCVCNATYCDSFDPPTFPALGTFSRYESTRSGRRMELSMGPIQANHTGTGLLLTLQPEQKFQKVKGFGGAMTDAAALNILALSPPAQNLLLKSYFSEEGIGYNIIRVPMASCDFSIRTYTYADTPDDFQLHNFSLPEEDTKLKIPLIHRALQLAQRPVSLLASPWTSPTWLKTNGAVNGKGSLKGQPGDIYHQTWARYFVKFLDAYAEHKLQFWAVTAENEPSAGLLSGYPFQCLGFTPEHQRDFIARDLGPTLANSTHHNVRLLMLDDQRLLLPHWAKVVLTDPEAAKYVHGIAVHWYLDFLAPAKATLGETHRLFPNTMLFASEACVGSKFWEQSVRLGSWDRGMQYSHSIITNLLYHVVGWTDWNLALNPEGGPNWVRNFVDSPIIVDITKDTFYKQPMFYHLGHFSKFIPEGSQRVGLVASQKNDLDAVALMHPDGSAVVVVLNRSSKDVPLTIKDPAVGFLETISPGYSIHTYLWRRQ

Test [2] is described as follows: AP1 Signaling Pathway (AID 357; active = well fitted curve in either direction with a large enough effect, not every such curve was filed as active;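 note: ME-180 reporter cells stimulated with EGF at its EC50 level; % is set by controls: 0 for no effect and ±100 for the full control effect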). Conditions: ME-180 AP-1-bla reporter, EGF-induced, beta-lactamase ratio, 5 h; at 7.69 µM (top of the series) unless noted. In outline: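 Titration-series screen for positive or negative modulators of EC50 EGF-induced signaling in ME-180 cells carrying an AP-1-driven beta-lactamase reporter. After 5 hours at 37 degrees Celsius, CCF4 460nm/530nm emission ratio gave %Activity; AC50 values derived.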

For test [3], the target named is Cytochrome P450 1A2 (Homo sapiens) (UniProt P05177). Kind of test: p450-cyp1a2 (AID 410; calls by dose curve; note: potency is the fitted concentration of half-maximal effect). As to conditions: recombinant CYP1A2, luciferin-ME demethylation, luminescence; series mostly up to 57 µM. A digest of the protocol:
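20nM CYP1A2, 100uM Luciferin-ME (=Km), 100mM KPO4; cpd 10 min RT; +NADPH regen, 60 min RT; stop/detect 20 min; luminescence. Normalized to furafylline 57 uM = full inhibition.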

Test [4] can be described thus: NFAT Signaling Pathway (AID 444; active = well fitted curve in either direction with a large enough effect, not every such curve was filed as active;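 note: carbachol stimulus at about its EC50 of 1 µM final; % is set by controls: 0 for no effect and ±100 for the full control effect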). Conditions: Jurkat NFAT-bla M1, carbachol, beta-lactamase ratio, 5 h; at 7.69 µM (top of the series) unless noted. A digest of the protocol: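 Jurkat cells with NFAT-driven β-lactamase reporter and co-expressed M1 receptor, stimulated with carbachol (final 1 uM, ~EC50), compound titration, 5 h at 37 °C. CCF4 loaded 1 h at RT; 460/530 nm ratio gave %activity and AC50.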

Test [5] deals with Glucocorticoid receptor (Homo sapiens) (UniProt P04150). Kind of test: GR-GFP Redistribution (AID 450;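 active = compounds whose dose series gives a full or clear partial fitted curve of increased nuclear translocation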; note: potency is the fitted concentration of half-maximal effect). Conditions: U2OS GR-GFP nuclear translocation, laser cytometry, 2 h.
Sequence of Glucocorticoid receptor (Homo sapiens) (P04150 whole entry, looked up): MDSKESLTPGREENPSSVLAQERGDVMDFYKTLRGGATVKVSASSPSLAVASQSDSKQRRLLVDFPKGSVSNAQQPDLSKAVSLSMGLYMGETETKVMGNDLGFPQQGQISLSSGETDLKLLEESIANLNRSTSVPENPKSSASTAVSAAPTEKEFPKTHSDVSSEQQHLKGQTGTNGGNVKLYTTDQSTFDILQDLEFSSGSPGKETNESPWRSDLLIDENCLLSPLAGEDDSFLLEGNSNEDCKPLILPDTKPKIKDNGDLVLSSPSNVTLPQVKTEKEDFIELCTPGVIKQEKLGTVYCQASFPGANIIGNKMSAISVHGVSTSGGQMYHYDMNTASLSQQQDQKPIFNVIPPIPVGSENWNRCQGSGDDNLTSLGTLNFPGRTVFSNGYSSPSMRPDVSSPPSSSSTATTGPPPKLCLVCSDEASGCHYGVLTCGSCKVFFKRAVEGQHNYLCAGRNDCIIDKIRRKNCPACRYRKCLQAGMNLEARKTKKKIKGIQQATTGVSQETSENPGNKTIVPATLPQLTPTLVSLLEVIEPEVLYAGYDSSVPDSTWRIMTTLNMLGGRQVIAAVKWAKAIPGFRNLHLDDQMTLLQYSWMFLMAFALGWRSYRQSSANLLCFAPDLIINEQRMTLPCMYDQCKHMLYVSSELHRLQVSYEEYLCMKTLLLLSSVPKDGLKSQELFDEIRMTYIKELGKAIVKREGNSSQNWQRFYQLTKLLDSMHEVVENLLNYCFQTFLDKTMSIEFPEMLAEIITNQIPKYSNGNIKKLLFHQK
Test [6] has the same target. Kind of test: GR-EFC Redistribution (AID 451; calls by dose curve; note: potency is the fitted concentration of half-maximal effect). Conditions: CHO-K1 GR-EFC translocation, beta-gal luminescence, 2 h. A digest of the protocol:
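CHO-K1 cells expressing nuclear EA and GR-ED fragments of b-gal; compounds titrated up to 46 uM final, 2 h at 37 C. GR nuclear translocation read as complemented b-gal luminescence after 1 h RT detection.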

For test [7], the target named is Mitogen-activated protein kinase 10 (Mus musculus) (UniProt Q61831). Kind of test: JNK3 AlphaScreen Assay (AID 530; active = well fitted curve in either direction with a large enough effect, not every such curve was filed as active;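 note: kinase came from lysate of stimulated human HepG2 cells; signal reports phosphorylation of biotinylated GST-cJun 1-79 at Ser73 with 10 µM ATP; % is set by controls: 0 for no effect and ±100 for the full control effect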). As to conditions: JNK3 lysate, c-Jun phosphorylation; series mostly up to 57.1 µM. A digest of the protocol: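 HepG2 lysate (IL-1b/TNFa pre-activated) + biotin-GST-cJun 1-79 + anti-pSer73 cJun; cpd titration, 15 min RT; ATP 10 uM start; Tris pH 7.6, MgCl2, DTT, vanadate; beads in EDTA buffer; AlphaScreen.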
On the technique in general: In Alpha technology, singlet oxygen from a donor bead excites a nearby acceptor bead.

Test [8] concerns the target 3',5'-cyclic-AMP phosphodiesterase 4B (Homo sapiens) (UniProt Q07343). Kind of test: qHTS Assay for Inhibitors of PDE-IV (AID 607; active = well fitted activation curve with a large enough effect in the main read-out, with a control signal flat, not every such curve was filed as active; note: % of control where 0% means no effect). Conditions: HEK293 ACTOne CNG channel cells, membrane potential fluorescence; series mostly up to 22.9 µM. In outline:
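Live HEK293 cells with a modified cyclic nucleotide-gated (CNG) channel report intracellular cAMP via membrane-potential dye fluorescence (ex 535/em 590 nm). Endogenous PDE-IV was targeted. Compounds were tested at up to 22.9 uM final; RO 20-1724 100 uM served as control.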
On the technique in general: In qHTS, concentration-response curves come from the screen itself.

Test [9] has as its target Cytochrome P450 3A4 (Homo sapiens) (UniProt P08684). Kind of test: qHTS Assay for Inhibitors and Substrates of Cytochrome P450 3A4 (AID 884). Note: potency is the fitted concentration of half-maximal effect; nearly all actives have a fitted effect of over 50% in size. As to conditions: recombinant CYP3A4, Luciferin-PPXE luminescence; series mostly up to 57.1 µM. A digest of the protocol: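 Luminescent readout of luciferin produced by CYP3A4 (20 nM) dealkylation of Luciferin-PPXE, 25 uM (its KM). NADPH-driven reaction ran 60 min at RT after 10 min compound preincubation; data scaled to 57 uM ketoconazole as 100% inhibition.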

Test [10] shares this target. Kind of test: qHTS Assay for Activators of Cytochrome P450 3A4 (AID 885). Note: nearly all actives have a fitted effect of over 65% in size. As to conditions: recombinant CYP3A4, Luciferin-PPXE luminescence, 60 min; series mostly up to 57.1 µM. A digest of the protocol:
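Using 20nM recombinant human CYP3A4 in potassium phosphate (200mM), substrate Luciferin-PPXE at 25uM, luminescent luciferin detection followed a 60-min RT NADPH reaction; data scaled to 57 uM ketoconazole.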

The nature of test [11]: qHTS Assay for Identification of Small Molecule Agonists for Hypoxia Response Element Signaling Pathway (AID 914; active = well fitted activation curve with a large enough effect in the signal ratio, with a control signal flat, not every such curve was filed as active; the % refers to the signal ratio; note: potency is the fitted concentration of half-maximal effect; for activation: % of control where 0% means no effect). As to conditions: ME-180 HRE-bla reporter, beta-lactamase ratio, CoCl2, 17 h; activation: stronger effect = higher value. A digest of the protocol:
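HRE-bla ME-180 cells with beta-lactamase reporter under hypoxia response element, compounds with EC50 CoCl2 for 17 hours at 37 C. CCF4 substrate, 460nm/530nm emission ratio gave %Activity; AC50 from titration series.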

A short description of test [12]: qHTS Assay for Lipid Storage Modulators (AID 1519; calls by dose curve). As to conditions: Drosophila S3 cells, BODIPY lipid droplet/cell ratio, laser cytometry, cells loaded with oleic acid; for activity change, negative = inhibition: at 57.5 µM (top of the series). In outline: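 Cells seeded at 5,000 per well were treated with compounds over a concentration series and loaded with oleic acid (400 uM, as added). Lipid droplet fluorescence (488 nm excitation, 500-530 nm channel) was read by laser-scanning cytometry and normalized to 20 uM Triacsin C.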

Test [13] has as its target Dual specificity protein kinase CLK4 (Homo sapiens) (UniProt Q9HAZ1). Kind of test: qHTS Assay for Inhibitors of CDC-like Kinase 4 (Kinase-Glo Assay) (AID 1770). Note: nearly all actives have a fitted effect of over 65% in size. Note: potency is the fitted concentration of half-maximal effect. Conditions: recombinant Clk4, Kinase-Glo ATP depletion luminescence; series mostly up to 66.7 µM. A digest of the protocol: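 Clk4 25 nM, RS peptide 100 uM, ATP 1 uM, pH 7.5 Tris, 10 mM MgCl2, 2.5 mM DTT; 4.5 h RT; ATP depletion read by Kinase-Glo luminescence.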

Test [14] shares this target. Kind of test: qHTS Assay for Inhibitors of CDC-like Kinase 4 (ADP-Glo Assay) (AID 1771). Note: nearly all actives have a fitted effect of over 70% in size. Note: potency is the fitted concentration of half-maximal effect. Conditions: recombinant CLK4, ADP-Glo luminescence; series mostly up to 80 µM. A digest of the protocol:
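25 nM Clk4, 100 uM RS peptide, 1 uM ATP (final); 2 mM MgCl2, 0.5 mM EGTA, 2.5 mM DTT, 0.01% Triton X-100; 1 hr RT. ADP-Glo readout: ATP depletion 45 min, conversion/luciferase 30 min, luminescence.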

Test [15] shares this target. Kind of test: qHTS Assay for Inhibitors of CDC-like Kinase 4 (ADP-FP Assay) (AID 1795). Note: nearly all actives have a fitted effect of over 60% in size. Note: potency is the fitted concentration of half-maximal effect. Conditions: Transcreener ADP fluorescence polarization; series mostly up to 50 µM. A digest of the protocol: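 Kinase activity was followed as ADP output, converted from fluorescence polarization with a calibration curve. Reactions ran one hour at low ATP (1 uM) with RS peptide substrate.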

Test [16] has as its target Ubiquitin carboxyl-terminal hydrolase 1 (Homo sapiens) (UniProt O94782). Kind of test: Inhibitors of USP1/UAF1: Pilot qHTS (AID 504865).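 Note: rhodamine fluorescence freed from ubiquitin-rhodamine substrate followed over time; top concentration of the series differs between compounds; % is set by controls: 0 for no effect and ±100 for the full control effect; nearly all actives have a fitted effect of over 35% in size.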 Conditions: purified USP1/UAF1, Ub-rhodamine cleavage fluorescence; series mostly up to 54.9 µM. In outline: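 Enzyme-free wells gave the negative control, while test wells held 1nM USP1/UAF1 preincubated with compound for 15 min at room temperature. Ub-Rho at 150nM final started the reaction, and fluorescence at 480/540 nm was recorded kinetically.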

Test [17] is described as follows: Primary qHTS for small molecule stabilizers of the endoplasmic reticulum resident proteome: Secreted ER Calcium Modulated Protein (SERCaMP) assay (AID 1508630). Note: % is set by controls: 0 for no effect and ±100 for the full control effect. As to conditions: SH-SY5Y GLuc-SERCaMP (Gaussia luciferase released on ER calcium loss) secretion, thapsigargin, luminescence; series mostly up to 38.4 µM. A digest of the protocol:
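The SH-SY5Y reporter protocol was run at 3 concentrations up to 38.3 uM (primary) or 11 concentrations (follow-up): 16 h compound, 100 nM thapsigargin for 4 h, then extracellular luciferase luminescence.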

The nature of test [18]: Stat Signaling Pathway (AID 446; active = well fitted curve in either direction with a large enough effect, not every such curve was filed as active). Conditions: ME-180 (cervical carcinoma) SIE beta-lactamase reporter, IL-6 stimulated, 5 h; at 7.69 µM (top of the series) unless noted. In outline: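 Overnight-plated ME-180 cells bearing a STAT Inducible Element beta-lactamase reporter; 5 h co-exposure to compound and 40 pM IL-6; values normalized to 300 pM IL-6 and 125 nM JAK inhibitor controls.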
Test [19] concerns the target Cytochrome P450 2C9 (Homo sapiens) (UniProt P11712). Kind of test: qHTS Assay for Inhibitors and Substrates of Cytochrome P450 2C9 (AID 883). Note: nearly all actives have a fitted effect of over 60% in size. Note: potency is the fitted concentration of half-maximal effect. As to conditions: recombinant CYP2C9, luciferin-H luminescence, 60 min; series mostly up to 57.1 µM. A digest of the protocol:
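10nM CYP2C9 + 100uM Luciferin-H (=KM), 25mM KPO4; cpd 10 min 37C; NADPH regen, 60 min 37C; stop/detect with P450 Glo-Buffer 20 min; luminescence. Norm. to 57uM sulphaphenazole as full inhibition.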

Where [20] appears, read: measured here: cell count channel max response.
The mark [21] stands for this setting: measured here: lipid channel max response.

Sequence of Cytochrome P450 3A4 (Homo sapiens) (P08684 whole entry, looked up): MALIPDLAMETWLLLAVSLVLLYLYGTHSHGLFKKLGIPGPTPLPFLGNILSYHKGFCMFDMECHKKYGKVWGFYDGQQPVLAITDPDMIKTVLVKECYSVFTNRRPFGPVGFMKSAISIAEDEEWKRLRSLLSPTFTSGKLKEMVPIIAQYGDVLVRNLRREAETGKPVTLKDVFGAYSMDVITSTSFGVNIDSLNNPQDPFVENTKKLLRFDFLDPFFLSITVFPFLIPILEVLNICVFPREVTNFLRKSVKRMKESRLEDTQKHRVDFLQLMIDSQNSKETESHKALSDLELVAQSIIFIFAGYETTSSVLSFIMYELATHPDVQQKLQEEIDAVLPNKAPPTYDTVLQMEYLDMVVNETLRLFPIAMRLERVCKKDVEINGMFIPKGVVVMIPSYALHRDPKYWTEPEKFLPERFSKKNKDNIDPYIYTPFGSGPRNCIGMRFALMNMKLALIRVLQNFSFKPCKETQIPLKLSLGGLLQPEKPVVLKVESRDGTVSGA
Sequence of Dual specificity protein kinase CLK4 (Homo sapiens) (Q9HAZ1 whole entry, looked up): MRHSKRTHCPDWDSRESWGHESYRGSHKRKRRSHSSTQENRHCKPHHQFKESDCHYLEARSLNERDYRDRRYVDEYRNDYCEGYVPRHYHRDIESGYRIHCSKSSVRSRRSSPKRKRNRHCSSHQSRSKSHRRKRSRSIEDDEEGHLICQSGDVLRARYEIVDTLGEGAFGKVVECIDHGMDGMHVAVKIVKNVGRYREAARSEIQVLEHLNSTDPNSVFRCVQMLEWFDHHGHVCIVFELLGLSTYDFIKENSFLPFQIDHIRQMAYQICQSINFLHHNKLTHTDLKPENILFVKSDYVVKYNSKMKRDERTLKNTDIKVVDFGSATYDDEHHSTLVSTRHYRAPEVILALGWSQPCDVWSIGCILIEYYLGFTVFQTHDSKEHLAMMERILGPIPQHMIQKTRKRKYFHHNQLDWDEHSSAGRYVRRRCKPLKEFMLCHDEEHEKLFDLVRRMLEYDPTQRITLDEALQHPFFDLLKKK
Sequence of Cytochrome P450 1A2 (Homo sapiens) (P05177 whole entry, looked up): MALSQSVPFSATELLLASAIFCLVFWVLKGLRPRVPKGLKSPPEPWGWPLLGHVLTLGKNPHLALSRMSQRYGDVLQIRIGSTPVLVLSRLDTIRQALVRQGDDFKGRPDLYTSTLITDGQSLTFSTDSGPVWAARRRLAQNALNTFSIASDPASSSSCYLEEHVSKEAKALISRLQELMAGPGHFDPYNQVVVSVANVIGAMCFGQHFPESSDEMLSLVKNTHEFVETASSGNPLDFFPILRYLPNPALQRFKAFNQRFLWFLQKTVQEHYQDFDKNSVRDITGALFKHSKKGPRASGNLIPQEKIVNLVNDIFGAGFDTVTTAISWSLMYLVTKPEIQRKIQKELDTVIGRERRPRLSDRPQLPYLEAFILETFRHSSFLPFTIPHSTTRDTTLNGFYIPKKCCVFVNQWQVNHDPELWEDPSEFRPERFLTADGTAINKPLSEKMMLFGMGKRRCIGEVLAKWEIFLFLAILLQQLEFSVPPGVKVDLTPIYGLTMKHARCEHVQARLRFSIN
Sequence of Ubiquitin carboxyl-terminal hydrolase 1 (Homo sapiens) (O94782 whole entry, looked up): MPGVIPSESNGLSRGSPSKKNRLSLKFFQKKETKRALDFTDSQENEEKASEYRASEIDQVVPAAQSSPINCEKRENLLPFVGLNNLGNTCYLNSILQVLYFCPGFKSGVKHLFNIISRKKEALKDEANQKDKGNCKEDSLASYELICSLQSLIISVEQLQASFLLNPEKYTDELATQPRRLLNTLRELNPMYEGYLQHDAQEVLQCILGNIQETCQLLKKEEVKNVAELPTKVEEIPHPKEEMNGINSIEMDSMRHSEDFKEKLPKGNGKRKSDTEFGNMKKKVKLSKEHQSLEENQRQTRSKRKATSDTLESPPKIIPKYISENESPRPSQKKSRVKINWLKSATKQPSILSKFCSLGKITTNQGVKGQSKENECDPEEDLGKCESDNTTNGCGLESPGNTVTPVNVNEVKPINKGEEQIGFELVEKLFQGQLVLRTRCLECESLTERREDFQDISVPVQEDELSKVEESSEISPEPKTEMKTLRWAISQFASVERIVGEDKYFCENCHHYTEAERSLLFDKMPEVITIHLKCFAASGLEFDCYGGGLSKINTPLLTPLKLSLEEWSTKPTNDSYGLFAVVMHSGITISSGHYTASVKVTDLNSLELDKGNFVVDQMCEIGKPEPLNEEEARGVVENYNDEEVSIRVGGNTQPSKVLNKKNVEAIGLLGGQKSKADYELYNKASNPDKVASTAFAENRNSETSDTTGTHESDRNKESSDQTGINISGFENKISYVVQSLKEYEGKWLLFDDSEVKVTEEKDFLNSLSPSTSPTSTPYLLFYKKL
Sequence of 3',5'-cyclic-AMP phosphodiesterase 4B (Homo sapiens) (Q07343 whole entry, looked up): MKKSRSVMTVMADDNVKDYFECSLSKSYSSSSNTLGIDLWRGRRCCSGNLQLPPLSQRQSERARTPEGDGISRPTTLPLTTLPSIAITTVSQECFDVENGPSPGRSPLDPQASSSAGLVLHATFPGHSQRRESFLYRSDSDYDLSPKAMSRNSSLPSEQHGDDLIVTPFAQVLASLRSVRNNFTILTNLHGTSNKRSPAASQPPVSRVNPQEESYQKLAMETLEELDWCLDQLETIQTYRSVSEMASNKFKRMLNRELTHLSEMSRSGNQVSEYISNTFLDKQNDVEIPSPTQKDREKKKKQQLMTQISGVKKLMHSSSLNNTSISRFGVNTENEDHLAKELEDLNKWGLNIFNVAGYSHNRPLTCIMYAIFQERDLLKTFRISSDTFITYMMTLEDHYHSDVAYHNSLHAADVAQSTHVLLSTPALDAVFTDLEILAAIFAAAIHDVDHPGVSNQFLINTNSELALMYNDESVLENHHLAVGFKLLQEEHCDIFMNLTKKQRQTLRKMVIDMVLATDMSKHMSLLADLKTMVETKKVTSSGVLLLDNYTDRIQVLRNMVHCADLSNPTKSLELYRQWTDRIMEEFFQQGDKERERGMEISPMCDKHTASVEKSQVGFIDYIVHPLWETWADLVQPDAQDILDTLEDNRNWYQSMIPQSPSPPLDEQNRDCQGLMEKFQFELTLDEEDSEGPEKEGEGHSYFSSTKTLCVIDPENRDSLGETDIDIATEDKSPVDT
Sequence of Cytochrome P450 2C9 (Homo sapiens) (P11712 whole entry, looked up): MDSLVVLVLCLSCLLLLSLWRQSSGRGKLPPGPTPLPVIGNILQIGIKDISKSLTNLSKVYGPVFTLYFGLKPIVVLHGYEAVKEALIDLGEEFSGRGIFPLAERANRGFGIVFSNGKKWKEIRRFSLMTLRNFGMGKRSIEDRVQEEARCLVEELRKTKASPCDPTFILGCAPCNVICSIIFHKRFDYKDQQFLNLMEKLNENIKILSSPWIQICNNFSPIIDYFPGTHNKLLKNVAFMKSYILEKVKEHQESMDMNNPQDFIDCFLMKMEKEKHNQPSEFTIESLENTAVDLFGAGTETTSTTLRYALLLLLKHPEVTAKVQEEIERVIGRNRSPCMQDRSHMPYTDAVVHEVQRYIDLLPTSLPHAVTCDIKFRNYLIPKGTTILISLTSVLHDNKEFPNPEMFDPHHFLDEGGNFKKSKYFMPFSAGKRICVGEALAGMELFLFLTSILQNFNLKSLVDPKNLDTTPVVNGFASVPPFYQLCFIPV

For `CCNc1ncc2nc(-c3cn(C)c4ccccc34)c(=O)n(Cc3cccc(OC)c3)c2n1`, the Potency in test [1] was > 11.4 µM (inactive); in test [3] it was 12.6 µM (active); in [5], > 9.22 µM (inactive); in [6], > 46 µM (inactive); in [9] it was 3.98 µM (active); in [11] it was 1.58 µM (active). Further, the activity change, negative = inhibition in test [2] was 0.603% (inactive); in test [4] it was 5.19% (inactive); in test [12], 2.75% (inactive). Also, the call in [7] was inactive. The Potency result in test [8], in test [10], in test [13], in test [14], in [15] and in [16] was “inactive” in each case. Besides, in [17], the Potency entry is “inactive”. Besides, the max response in [12] (setting [20]) came to 15.6%; in test [12] (setting [21]), 16.9%.

As to `CN1CCN(c2ncnc3ccc(-c4ccc5c(c4)OCO5)cc23)CC1`, the Potency in test [1] is > 11.4 µM (inactive); in test [3], 2.51 µM (active); in test [5], > 46 µM (inactive); in test [6], > 46 µM (inactive); in test [9] it was 7.94 µM (active); in test [13] it was 0.282 µM (active). Also, the values for the Potency in test [14] and in test [15] were 0.562 µM (active) and 0.158 µM (active), respectively. Moreover, the activity change, negative = inhibition in test [2] was -24.4% (inactive); in [4] it was -20.4% (inactive); in test [12] it was 4.95% (inactive). Moreover, in test [18], the activity, negative = inhibition is 6.89% (inactive). Further, in test [7], the result was inactive. For the same molecule, the Potency result in test [10], in test [16] and in test [17] was “inactive” throughout. Also, the max response in test [12] (setting [20]) came out at 4.86%; in test [12] (setting [21]), 5.74%.

Consider `O=c1c(-c2cccs2)nc2cncnc2n1Cc1ccccc1`, for which the Potency in test [1] was > 11.4 µM (inactive); in test [3], 2.51 µM (active); in test [5] it was > 9.22 µM (inactive); in test [6] it was > 46 µM (inactive); in test [19], 1.26 µM (active). The values for the activity change, negative = inhibition in test [2], in test [4] and in [12] were -16.8% (inactive), 1.15% (inactive) and 1.03% (inactive), respectively. Also, the activity, negative = inhibition in [18] was 7.21% (inactive). Besides, in test [7], the molecule was classed as inactive. Further, the Potency entry in test [10], in [13], in test [14], in test [15], in [16] and in test [17] was “inactive” in each case. For the same molecule, the max response in test [12] (setting [20]) came to 22.1%; in [12] (setting [21]), 21.4%.

On to `CCNc1ncc2ncc(=O)n(C3CC3)c2n1`, for which the Potency in [1] was > 11.4 µM (inactive); in test [3] it was 3.16 µM (active); in test [5] it was > 9.22 µM (inactive); in test [6] it was > 46 µM (inactive); in [13] it was 14.1 µM (active); in test [14], 11.2 µM (active). For the same molecule, the Potency in [15] is 12.6 µM (active). For the same molecule, the activity change, negative = inhibition in [2] is -20.4% (inactive); in test [4] it was -6.86% (inactive); in [12], 3.55% (inactive). For the same molecule, the activity, negative = inhibition in test [18] is -6.01% (inactive). The result in test [7] was inactive. For the same molecule, the Potency entry in [19], in test [16] and in [17] was “inactive” in each case. Also, the max response in test [12] (setting [20]) worked out at 13.3%; in test [12] (setting [21]), 13.9%.

As to `COCCn1c(=O)c(-c2ccccc2)nc2cnc(OC)nc21`, the Potency in test [1] was > 11.4 µM (inactive); in [3], 1 µM (active); in test [5] it was > 9.22 µM (inactive); in test [6], > 46 µM (inactive). Also, the figures for the activity change, negative = inhibition in test [2], in test [4] and in test [12] were -2.69% (inactive), -14.5% (inactive) and 5.61% (inactive), respectively. For the same molecule, the activity, negative = inhibition in test [18] is -12.2% (inactive). Moreover, the result in test [7] was inactive. The Potency entry in [8], in test [13], in test [14], in [15], in test [16] and in test [17] was “inactive” each time. In addition, in test [11], the activation is -14.2% (inactive). Besides, the max response in test [12] (setting [20]) was found to be 16.8%; in test [12] (setting [21]), 21.9%.
